PubChem BioAssay (NCATS)
Results filed as inconclusive are left out. Values without a mark were called inactive. Calls of active or inactive are those of the source. Calls follow the shape of the dose curve; as a rule, active = well fitted inhibition curve with a large enough effect; inconclusive = small, poorly fitted or top-dose-only effect; inactive = flat fitted curve, though single readings scatter. Where a SMILES comes first, the peptide text is derived from it. The star is where a group is joined. βNA = c1ccc2cc(N*)ccc2c1; Cbz = O=C(OCc1ccccc1)*

test: Primary qHTS for inhibitors of nuclear receptor binding SET domain protein 2 (NSD2) in an isogenic RCH-ACV NSD2 p.E1099K mutant (9B) (AID 1645876); details: RCH-ACV (leukaemia line) NSD2 E1099K (9B) viability, CellTiter-Glo, 72 h; series mostly up to 44.9 µM; activity change, negative = viability loss: at the top concentration; also: nearly all actives have a fitted effect of over 70% in size
% is scaled to controls: 0 for no effect and ±100 for the full control effect.

Structure (SMILES) | outcome | activity change, negative = viability loss
OC[C@@]1(O)CO[C@@H](OC[C@H]2O[C@@H](Oc3ccccc3)[C@H](O)[C@@H](O)[C@@H]2O)[C@@H]1O | inactive | –
C=C1C(OC(C)=O)CCC2(C)CC3(O)OC(=O)C(C)=C3CC12 (stereo unspecified) | – | -14%
CC(C)(O)C1CCC2(C)CCCC(C)(O)C2C1 (stereo unspecified) | – | -15.2%
O=C(/C=C/c1ccc(O)cc1)OCC1OC(O)C(OC2OC(CO)C(O)C(O)C2O)C(O)C1O (stereo unspecified) | – | -4.53% [at 17.3 µM]
CC1(C)C=Cc2c(ccc3c2N=C2C(C)(C)[C@@H]4C[C@]56CCCN5C(=O)[C@@]4(C[C@]23O)NC6=O)O1 | inactive [at 17.3 µM] | –
C/C=C(\C)C(=O)OCC1OC(OCC2OC(OC3(CO)OC(CO)C(O)C3O)C(O)C(O)C2O)C(O)C(O)C1O (stereo unspecified) | – | -4.06% [at 17.3 µM]
Fc1cccc(CN(C2=NCCN2)c2c(Cl)cccc2Cl)c1 | – | -15.4%
C=C1CC23CC(=O)C4C(CO)(CO)CCCC4(C)C2CCC1C3 (stereo unspecified) | – | -18.7%
Cc1c(NC(=O)N2CCOCC2)ccc2c1c1ccccc1n2C(C)C | – | -5.33%
O=C(O)C[C@H]1CCC(=O)[C@@H]1C/C=C\CCO | – | -11.2%
CCC(C)C(=O)OC[C@H]1O[C@H](O[C@H]2O[C@H](CO)[C@@H](O)[C@H](O)[C@H]2O)[C@H](O)[C@@H](O)[C@@H]1O (stereo partly specified) | – | 1.78% [at 17.3 µM]
CC(C)C(O)(CO)CCO[C@@H]1O[C@H](CO[C@H]2OC[C@](O)(CO)[C@H]2O)[C@@H](O)[C@H](O)[C@H]1O (stereo partly specified) | – | -0.279% [at 17.3 µM]
COc1ccc(C(=O)CC(=O)O)c2c1C=CC(C)(C)O2 | – | 0.799%
Cc1sc(C)c(C(=O)NC2(c3ccc(C(=O)O)cc3)CC2)c1Cc1ccc(C(F)(F)F)cc1 | – | -15.2%
C/C=C(/C)C(=O)OC1C(OC(C)=O)C23C(O)OC4(CCC5C6(C)CCC(OC7OC(C(=O)O)C(O)C(OC8OC(CO)C(O)C(O)C8OC8OC(C)C(O)C(O)C8OC8OCC(O)C(O)C8O)C7OC7OC(CO)C(O)C(O)C7O)C(C)(C)C6CCC5(C)C4(C)CC2OC(C)=O)C3CC1(C)C (stereo unspecified) | – | 4.87% [at 9.23 µM]
CC(C)=CCC[C@](C)(O[C@@H]1O[C@H](CO[C@@H]2OC[C@H](O)[C@H](O)[C@H]2O)[C@@H](O)[C@H](O)[C@H]1O)[C@H]1CC[C@]2(C)[C@@H]1[C@H](O)C[C@@H]1[C@@]3(C)CC[C@H](O[C@@H]4O[C@H](CO)[C@@H](O)[C@H](O)[C@H]4O[C@@H]4O[C@H](CO)[C@@H](O)[C@H](O)[C@H]4O)C(C)(C)[C@@H]3CC[C@]12C | inactive [at 17.3 µM] | –
CC(C)CC(NC(=O)OCc1ccccc1)C(=O)NC(CC(C)C)C(=O)NC(CCC(=O)O)C(=O)Nc1ccc2ccccc2c1 (stereo not drawn) (Cbz-Leu-Leu-Glu-βNA; configuration not given here) | – | -4.3%
C[C@@H]1O[C@@H](O[C@@H]2[C@@H](O)[C@H](O[C@H]3[C@H](O[C@H]4CC[C@@]5(C)C(CC[C@]6(C)C5CC=C5[C@@H]7CC(C)(C)CC[C@]7(C(=O)O[C@@H]7O[C@H](CO)[C@@H](O)[C@H](O)[C@H]7O)CC[C@]56C)C4(C)C)O[C@H](C(=O)O)[C@@H](O)[C@@H]3O)OC[C@H]2O)[C@H](O)[C@H](O)[C@H]1O (stereo partly specified) | – | 2.27% [at 9.23 µM]
C=C(CCO)C(=O)OCC1OCC(OC(=O)C(=C)CCO[C@@H]2O[C@H](COC(=O)C(=C)CCO[C@@H]3O[C@H](CO)[C@@H](O)[C@H](O)[C@H]3O)[C@@H](O)[C@H](O)[C@H]2O)C(O)C1O (stereo partly specified) | – | -8.47% [at 17.3 µM]
CC1(C)CCCC2(C)c3c4c(c(=O)oc(=O)c3=CCC12)=CCC1C(C)(C)CCCC41C (stereo unspecified) | – | -5.62% [at 17.3 µM]
CN(C)CCC[C@]1(c2ccc(F)cc2)OCc2cc(C#N)ccc21 | – | -5.56%
O=C(O)CCc1cccc(O)c1O[C@@H]1O[C@H](CO)[C@@H](O)[C@H](O)[C@H]1O | – | -0.912%
Cc1ccc(C)c(S(=O)(=O)n2cnc3ccccc32)c1 | – | 2.9%
CC(=C\C(C)O)/C=C(\C)C(=O)CC1CC(CC(N)=O)CC(=O)O1 (stereo unspecified) | inactive | –
C=C1CCC2[C@](C)(CO)CCC[C@@]2(C)[C@@H]1CCC1=CCOC1=O (stereo partly specified) | – | -2.83%
CC(C)=CCC[C@](C)(O[C@@H]1O[C@H](CO[C@@H]2O[C@@H](CO)[C@H](O)[C@H]2O[C@@H]2OC[C@@H](O)[C@H](O)[C@H]2O)[C@@H](O)[C@H](O)[C@H]1O)[C@H]1CC[C@]2(C)[C@@H]1[C@H](O)CC1[C@@]3(C)CC[C@H](O[C@@H]4O[C@H](CO)[C@@H](O)[C@H](O)[C@H]4O[C@@H]4O[C@H](CO)[C@@H](O)[C@H](O)[C@H]4O)C(C)(C)C3CC[C@]12C (stereo partly specified) | – | -9.17% [at 9.23 µM]
